Assay outcomes (PubChem BioAssay)
Rows were chosen to be rich in hits. Some 5.5% of all compounds tested hit in one or more screens of this group.
Six1-Eya2 inh: inhibitors of human Six1/Eya2 interaction; AlphaScreen GST-Six1/His-Eya2 binding, biochemical; active compounds read low; activity change, % (test concentration not listed); actives 0.56% (n = 360,000); AID 651725; in the data active = activity change below about -65%; inconclusive = mostly about -30% to -63%
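GST-Six1 + His-Eya2 (5X stock: 250/500 nM); Tris pH 8.0, 300 mM NaCl, 0.05% BSA, 0.02% Tween 20; GSH donor/Ni acceptor beads; 1 h 37 °C dark; AlphaScreen readout.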
MBNL1-CUG inh: blocks human MBNL1 binding to CUG repeat RNA. Q9NR56. TR-FRET MBNL1-His/biotin-(CUG)12 binding, 665/545 ratio. Potency, µM (highest dose often 57.5 µM), usual class: inhibitors. actives 0.036% (n = 280,000). AID 2675; active = well fitted inhibition curve with a large enough effect in the signal ratio, with a control signal flat, not every such curve was filed as active; inconclusive = small, poorly fitted or top-dose-only effect, or effect the other way, or a change in a side signal; inactive = no such curve, though single readings can be large or run the other way; the % refers to the signal ratio
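Compounds (final 92 nM to 58 uM) are added to His-tagged MBNL1 and biotin-(CUG)12, then terbium anti-His antibody and streptavidin-XL665 (5 nM final). After 60 min at room temperature, the 665/545 nm ratio is read.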
RORgamma inh: inhibitors of mouse ROR gamma transcriptional activity; Drosophila S2 Gal4-RORgamma UAS-luciferase reporter, 20 h; AID 2551; actives 5.4% (n = 310,000); P51450; Potency, µM (titrated, usually from 53.6 µM), actives largely listed as inhibitors; also: nearly all actives have a fitted effect of over 60% in size
Target sequence (P51450 whole entry, looked up, the tested form may be a part): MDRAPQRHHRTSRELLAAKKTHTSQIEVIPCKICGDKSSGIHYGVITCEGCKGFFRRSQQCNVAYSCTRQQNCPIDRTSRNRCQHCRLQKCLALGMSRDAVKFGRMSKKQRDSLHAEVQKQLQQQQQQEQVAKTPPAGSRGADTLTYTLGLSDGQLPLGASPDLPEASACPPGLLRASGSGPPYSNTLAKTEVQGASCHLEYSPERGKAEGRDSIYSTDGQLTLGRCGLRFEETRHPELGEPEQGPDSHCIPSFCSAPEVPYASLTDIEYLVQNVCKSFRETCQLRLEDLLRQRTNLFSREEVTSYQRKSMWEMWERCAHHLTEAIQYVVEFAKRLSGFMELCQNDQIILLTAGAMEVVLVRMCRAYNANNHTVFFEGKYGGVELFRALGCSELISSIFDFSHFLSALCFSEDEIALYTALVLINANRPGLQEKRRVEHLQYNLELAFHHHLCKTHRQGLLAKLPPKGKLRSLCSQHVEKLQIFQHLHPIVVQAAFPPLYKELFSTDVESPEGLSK
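Read-out: Photinus luciferase luminescence; inhibitors lower reporter signal. Insect Schneider cells with Gal4-ROR gamma fusion under metallothionein promoter, UAS reporter; 700 uM final copper sulfate induction, 20 hr, ambient temperature.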
CBFb RUNX1 block: inhibitors of human CBF-beta and RUNX1 interaction. Potency, µM (series often up to 59.8 µM), usual class: inhibitors. AID 1477. 230,000 tested, under 10 active. AlphaScreen CBFb-His/RUNX1-biotin binding, biochemical
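AlphaScreen proximity signal reports loss of binding between His-tagged CBF-beta and biotin-labelled RUNX1, each at 30 nM. Proteins are pre-associated for 20 minutes, compounds added for 15 minutes, then beads for 90 minutes, all at ambient temperature.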
CtBP-E1A inh: blocks the CtBP interaction with E1A; AlphaScreen GST-E1A/His-CtBP binding, 1536-well; active compounds read low; actives 0.49% (n = 340,000); activity change, % (concentration not given with the values); in the data active = activity change below about -65%; inconclusive = mostly about -30% to -63%
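Homogeneous bead-based format: GST-tagged E1A captured on glutathione donor beads, His-tagged CtBP on nickel acceptor beads; compounds precede bead addition by 2 h at 37 °C.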
Gal4-VP16 FLuc: counter-screen for ROR gamma inhibitors: Gal4-VP16 reporter; Drosophila S2 Gal4-VP16 UAS-luciferase, luminescence, 20 h; Potency, µM (series often up to 53.6 µM), usual class: inhibitors; actives 3.5% (n = 310,000); AID 2546;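 also: Gal4-VP16 expression switched on by copper sulfate through the metallothionein promoter; nearly all actives have a fitted effect of over 50% in size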
Numbers stand for hits; . = inactive; ? = inconclusive; / = no result given; [ ] = another dose, or the depositor's remark. Unless noted, calls follow the shape of the dose curve; as a rule, active = well fitted curve in the direction sought with a large enough effect; inconclusive = small, poorly fitted or top-dose-only effect, or another doubt; inactive = no such curve, though single readings can be large; an effect the other way counts as inactive or inconclusive.

SMILES | Six1-Eya2 inh | MBNL1-CUG inh | RORgamma inh | CBFb RUNX1 block | CtBP-E1A inh | Gal4-VP16 FLuc
COc1cccc(CN2CCC2(C)C(=O)Nc2ccc3c(c2)CCN3C(C)=O)c1F (configuration not stated) | . | / | / | / | . | /
CCCn1c(/C=C/c2ccccc2)nc2ccccc21 | . | ? | 5.6µM | ? | . | ?
Clc1nnc(NN=C2CCCC2)c2ccccc12 | . | .[11.5 µM] | 8.91µM | . | . | ?
Cc1nonc1NC(=O)CSc1nnnn1-c1ccccc1 | . | . | . | / | . | .
NC(=O)c1cc(Br)cc2c3c([nH]c12)CCCC3 | . | . | . | ? | . | 18µM
O=C(CCC1CCCCC1)NCCN1C2=NC[C@@H](Cc3ccccc3)N2C[C@H]1Cc1ccc(O)cc1 | . | . | 10µM | . | . | 8.9µM
Clc1ccc(-n2nnc(-c3nccs3)n2)cc1Cl | . | . | . | . | . | .
CCN1CCCc2cc(CN(CCN3CCOCC3)C(=S)Nc3ccccc3C)ccc21 | . | ? | . | . | . | .[10 µM]
COc1ccc2[nH]c(C(=O)c3ccccc3)cc2c1 | / | / | . | . | / | .
COc1ccc(NC(=O)/C(Cl)=C(/Cl)S(=O)Cc2ccc(Cl)cc2)cn1 (configuration not stated) | . | / | 0.79µM | . | . | 2.8µM
COc1cccc(CN(C)C(=O)CSCC(=O)Nc2cccc(C)c2)c1OC | . | / | / | / | . | /
Cc1cc(=O)n(Cc2ccc(OC(C)C)cc2)c(=S)[nH]1 | . | . | 7.9µM | . | . | ?
Cc1ccc(Nc2nc3ccccc3c(=O)s2)cc1 | . | . | 6.3µM | . | / | 11µM
CCOC(=O)C[C@@H](C(=O)OCC)[C@@H]1CCCCC1=O | / | / | .[10 µM] | .[13.1 µM] | / | .[10 µM]
CC(=O)c1ccc(NC(=S)NC(C)c2ccc(Cl)cc2Cl)cc1 (configuration not stated) | . | . | 11µM | . | . | .
CC(C)C[C@H](NC(=O)c1nc[nH]c1C(=O)N(C)Cc1ccccc1)C(=O)OCc1ccccc1 | . | . | . | . | . | 3.55µM
CCCC(c1nnnn1C(C)(C)CC)N1CCN(C(=O)c2ccco2)CC1 (configuration not stated) | . | . | . | / | . | .
C[C@@]12C=Cc3occc3C1CC[C@@]13C[C@@H](CCC12)[C@@](O)(CO)C3 (some centres not stated) | / | / | . | . | / | .
C=CCn1c(O)c(N=NC(=S)Nc2ccc(OC)cc2)c2ccccc21 | ? | ? | 3.2µM | / | . | 4µM
Cc1cc(N/N=C/c2ccc(F)cc2)nc(NCc2ccccc2)n1 | . | . | 11µM | . | . | ?
COC1=CC(=O)C(O)=C/C1=C\C=C\c1ccccc1 | / | / | . | / | / | 13µM
Cc1ccc(C(=O)NC(=S)NCc2ccco2)cc1 | . | . | 10µM | . | . | ?
CC(Sc1nnc(COc2ccc(Cl)cc2)n1-c1ccccc1)C(=O)O (configuration not stated) | . | . | . | / | . | .
O=C(Nc1ccccc1C(F)(F)F)c1ncn[nH]1 | -74 | . | . | . | -88 | .
CCN(c1ccccc1)S(=O)(=O)c1ccc(C(=O)Nc2nnc(-c3ccco3)o2)cc1 | . | . | 0.1µM | . | / | .
SMILES | Six1-Eya2 inh | MBNL1-CUG inh | RORgamma inh | CBFb RUNX1 block | CtBP-E1A inh | Gal4-VP16 FLuc
COc1cc(NC(=S)NC(=O)c2ccc(C(C)(C)C)cc2)ccc1NC(=O)c1cccs1 | . | . | 3.2µM | . | / | 3.5µM
CC(NC(=O)Nc1cccc(Cl)c1)C(c1cccs1)N1CCCC1 (configuration not stated) | . | . | . | . | . | .
COc1ccc(Cn2c(SCC#N)nc3ccc(N4CCOCC4)cc3c2=O)cc1 | . | . | 10µM | . | . | ?
O=C(Nc1cc(C(F)(F)F)ccc1Cl)C(Sc1nnc(-c2cccs2)o1)c1ccccc1 (configuration not stated) | . | . | 11µM | . | . | ?
O=C(N/N=C/c1ccc(O)cc1O)c1ccncc1 | -93 | . | . | / | -91 | .
C/C(=N\NC(=O)c1ccccc1NC(=O)c1ccc(Cl)cc1)c1ccncc1 | . | . | 0.562µM | . | . | 0.891µM
CCOc1ccc(/C=N/Nc2nc(C)cs2)c(O)c1 | -68 | . | 1.4µM | / | ? | 2.2µM
Cc1ccc(C(=O)N/N=C/c2nc3ccccc3n2C)cc1 | . | . | 11µM | . | . | .
CCOC(=O)C1(Cc2ccc(Cl)cc2)CCN(C(C)Cc2ccc(O)c(OC)c2)CC1 (configuration not stated) | . | . | . | / | . | 16µM
O=C(Nc1ccc(S(=O)(=O)N2CCCCC2)cc1)c1ccc(CN2CCc3ccccc3C2)cc1 | . | . | ? | . | . | 4.5µM
CCOC(=O)N1CCN(C(=O)C2CCN(S(=O)(=O)c3ccc(NC(C)=O)cc3)CC2)CC1 | . | . | . | / | . | .
COc1ccc(C(O)c2nc3ccccc3n2C)cc1OC (configuration not stated) | . | . | . | . | . | 6.3µM
O=C(c1cc(COc2ccc(F)cc2Cl)on1)N(CCO)Cc1cccs1 | . | . | . | / | . | .
O=C(CCNC(=O)c1ccc(Br)cc1)NCc1ccncc1 | . | / | / | / | . | /
Cc1cc(NC(=O)c2c(F)cccc2F)n(-c2nc3ccccc3[nH]2)n1 | . | . | 3.55µM | . | . | 6.31µM
Cc1cccc(NNC(=S)Nc2ccccc2)c1 | . | / | / | / | . | /
CCOC(=O)c1cnc(-n2nc(C)cc2C)nc1Nc1cccc(C(=O)O)c1 | . | . | .[10 µM] | . | . | .
Cc1ccc(NC(=O)c2cc(S(=O)(=O)N3CCCCC3)ccc2N2CCOCC2)c(C)c1 | . | / | / | / | . | /
CC[C@H]1C(c2cccc(C)c2)=NN(c2ccccc2)[C@@H]1CO | / | / | . | ? | / | .
O=C(NNS(=O)(=O)c1ccccc1Cl)C1COc2ccccc2O1 (configuration not stated) | . | / | / | / | . | /
O=C(NC(=S)Nc1ccccc1Cl)c1cncc(C#Cc2ccccc2)c1 | . | / | . | . | . | .
CC1CCN(C(=S)c2cn(Cc3ccccc3F)c3ccccc23)CC1 | ? | ? | 0.89µM | . | . | 4.5µM
O=C(Oc1ccc(OC(=O)C2CCC2)cc1)C1CCC1 | . | / | 11.2µM | . | . | 22.4µM
COc1ccc(CNc2ccc([N+](=O)[O-])cc2C)cc1 | . | . | . | . | . | .
CN(CC(=O)Nc1ccccc1Cl)C(=O)CSc1nnc(-c2ccco2)n1C | . | / | / | / | . | /
Cc1nc(SCC(=O)NCCN2C(=O)CSC2=O)nc(C)c1C | . | / | / | / | . | /
COc1ccc(Nc2cc(C)c3c(O)cccc3n2)cc1 | . | . | . | . | . | .
O=C(Nc1cccc(-c2nn[nH]n2)c1)c1ccc(Cl)s1 | ? | . | . | / | ? | .
